High-throughput results (PubChem)
NPC1 promoter act = activators of NPC1 promoter; AID 485313; Huh7 NPC1 promoter luciferase reporter, 24 h; Potency, µM (doses to about 9.22 µM), for the others: at the top dose activation, usual class: activators; 320,000 tested, 2.4% active; also: % of control where 0% means no effect; nearly all actives have a fitted effect of over 60% in size
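Luminescence from an NPC1 promoter-driven luciferase reporter in stably transfected Huh7 cells was measured after 24 h compound treatment at 37 °C, followed by 10 min ambient incubation with luciferase detection reagent.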
FLuc modulator = counter-screen for miR-21 project: firefly luciferase inhibitors or activators | 360,000 tested, 6.9% active | P08659 | AID 588342 | Potency, µM (highest dose often 57.5 µM), inactives show at the top dose activity change, negative = inhibition, usual class: inhibitors | purified FLuc, Km substrates, luminescence inhibition;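 also: plate controls were vehicle for no effect and reference inhibitor for full effect; nearly all actives have a fitted effect of over 55% in size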
Target sequence (P08659 whole entry, looked up): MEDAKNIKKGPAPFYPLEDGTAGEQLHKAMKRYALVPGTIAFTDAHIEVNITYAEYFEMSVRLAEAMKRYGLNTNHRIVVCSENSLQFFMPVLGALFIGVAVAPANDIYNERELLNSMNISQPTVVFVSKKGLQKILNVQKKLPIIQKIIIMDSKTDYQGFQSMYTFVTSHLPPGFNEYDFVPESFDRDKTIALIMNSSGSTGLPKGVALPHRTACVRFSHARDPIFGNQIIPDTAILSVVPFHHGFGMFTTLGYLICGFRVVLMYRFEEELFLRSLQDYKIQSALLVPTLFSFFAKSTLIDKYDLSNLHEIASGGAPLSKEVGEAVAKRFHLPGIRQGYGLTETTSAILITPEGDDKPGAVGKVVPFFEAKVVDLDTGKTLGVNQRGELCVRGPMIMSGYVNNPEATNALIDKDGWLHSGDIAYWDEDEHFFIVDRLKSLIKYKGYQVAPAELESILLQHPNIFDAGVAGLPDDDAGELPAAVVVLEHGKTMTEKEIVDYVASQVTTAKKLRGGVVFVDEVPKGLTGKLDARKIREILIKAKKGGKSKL
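Purified P. pyralis luciferase (10nM final) with 10uM D-luciferin and 10uM ATP (Km levels) in 50mM Tris acetate pH 7.5, 10mM Mg acetate, 0.01% Tween-20, 0.05% BSA; qHTS 6-point titration, ~60 µM downward; luminescence read.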
ELG1 genotox = induces genotoxicity in HEK293T cells with luciferase-tagged ELG1; HEK293T ELG1-luciferase reporter, luminescence, 16 h; Potency, µM (top dose mostly 46 µM), for the others: at the top dose activity change, positive = activation, hits mostly activators; 330,000 tested, 1.3% active; also: % of control where 0% means no effect; nearly all actives have a fitted effect of over 60% in size
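After overnight (16 hr) compound treatment at 37 °C, ELG1-luciferase HEK293T cells were lysed with ONE-Glo; luminescence quantified 30 min later at room temperature.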
Rab9 prom act = activates the Rab9 promoter. Huh7 Rab9 promoter-luciferase reporter, luminescence, 24 h. Potency, µM (doses to about 9.22 µM), inactives show at the top dose activation, negative = inhibition, most hits filed as activators. 320,000 tested, 2.8% active; also: % of control where 0% means no effect; nearly all actives have a fitted effect of over 60% in size
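Using Huh7 cells stably transfected with Rab9 promoter–luciferase, compounds were incubated 24 h at 37 °C, 5% CO2; luciferase luminescence was read 10 min after reagent addition.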
SMN2 splice enh = SMN2 splice variant enhancement; HEK293 SMN2-luciferase splicing reporter, luminescence, 30-36 h; Potency, µM (top dose mostly 46.1 µM), without a hit: at the top dose activity change, positive = activation, actives largely listed as activators; 210,000 tested, 2.8% active; also: % of control where 0% means no effect; nearly all actives have a fitted effect of over 55% in size
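HEK293 cells carry an SMN2 minigene-luciferase reporter in which exon 7 inclusion puts luciferase in frame. Cells were seeded at 2000 cells/well, attached for 10-12 hours, then exposed to compounds for 30-36 hours at 37C before ONE-Glo luminescence.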
The depositor's hits bear a star; u = inconclusive; x = no result given; [ ] = remark or other dose. The list is not random: actives were taken first. Their share in the collection is about 7.5%. Calls follow the shape of the dose curve; as a rule, active = well fitted curve in the direction sought with a large enough effect; inconclusive = small, poorly fitted or top-dose-only effect, or another doubt; inactive = no such curve, though single readings can be large; an effect the other way counts as inactive or inconclusive. Potency is read from the fitted curve at half-maximal effect.

SMILES | NPC1 promoter act | FLuc modulator | ELG1 genotox | Rab9 prom act | SMN2 splice enh
C/C(=N\Nc1ccc(C(=O)O)cc1)c1ccc(Br)cc1 | u | 0.19µM* | u | 0.089µM* | x
O=C(c1ccc([N+](=O)[O-])s1)N1CCc2ccccc21 | 16% | -5% | 5% | 29% | x
Cn1c(N)c(C(=O)c2cc(-c3ccccc3)nc3ccccc23)c(=O)n(C)c1=O | 14% | 5.4µM* | u | 9% | 11µM*
O=C(NCCCN1CCOCC1)c1sc2cc(F)ccc2c1Cl | 9% | u | 15% | u | 13%
COc1ccc(-c2nc3nc(C)cc(C)n3n2)cc1 | u | 11µM* | u | u | 13µM*
O=C(Nc1ccc(-c2csnn2)cc1)C1CC1 | -5% | -24% | 4% | 14% | x
OC(COCc1ccccc1)CN1CCCC1 (stereo not given) | 2% | -2% | -2% | -7% | -18%
CC(C)CN1CCN(Cc2nc3ccccc3s2)CC1CCO (stereo not given) | -1% | u | -2% | 0% | x
COC(=O)CCSCC(=O)Nc1cc(C)on1 | 0% | 3% | -1% | 1% | -29%
O=C(Nc1cccc(NC(=O)c2cccc([N+](=O)[O-])c2)n1)c1cccc([N+](=O)[O-])c1 | -2% | -13% | u | 0% | x
CCN(CC(=O)Nc1ccc(NC(C)=O)cc1)C(=O)c1ccc(N2CCC(C)CC2)c([N+](=O)[O-])c1 | -1% | 17µM* | 0% | -1% | x
COc1ccc(CC(CN)c2ccccc2)cc1 (stereo not given) | -7% | 2% | -5% | -3% | x
Cc1ccsc1/C=N/N1CCOCC1 | 7% | -2% | 8% | 7% | 11%
CCCCOc1cccc(C(=O)Nc2ccc(NC(=O)c3cccs3)cc2)c1 | -8% | -2% | 18% | -5% | x
CCc1nn(CC(=O)N2CCN(c3cccc(OC)c3)CC2)c(=O)c2cc3occc3n12 | x | -2% | x | x | 4%
Clc1ccc(Cl)c(-c2nc(-c3ccncc3)no2)c1 | 24% | u | 8% | u | x
O=C(Nc1ccc(F)cc1)Nc1ccc2snnc2c1 | x | 24µM* | x | x | 8%
COc1ccc(CCNC(=O)Cn2nnc(-c3ccc(N4CCOCC4)cc3)n2)cc1OC | 3% | 3µM* | 8% | u | u
CC(C)Oc1ccc(Nc2ncnc3ccccc23)cc1 | 3.5µM* | 17µM* | u | 3.2µM* | 13µM*
OCCCNCc1ccncc1 | x | x | x | x | 4%[9.22 µM]
Cc1ccc(NC(=O)Nc2ccc(Cl)c(Cl)c2)nc1 | u | u | u | 4.5µM* | x
CCCCCN=C(C)c1c(O)c2ccccc2oc1=O | u | 17µM* | u | u | x
CCC(NC(=O)c1cc(COc2ccc(Cl)cc2OC)on1)c1ccncc1 (stereo not given) | 3.5µM* | 4.8µM* | u | 4µM* | x
COc1ccc2cc(C(N)=O)/c(=N\NC(=O)c3ccccc3)oc2c1 | 0.89µM* | 11µM* | u | 0.71µM* | x
CC(O)c1cccc(NC(=O)CCCc2ccccc2)c1 (stereo not given) | 10% | -13% | 4% | 29% | x
SMILES | NPC1 promoter act | FLuc modulator | ELG1 genotox | Rab9 prom act | SMN2 splice enh
CCN=c1scc(C)n1/N=C/c1cc(Br)c(O)c(Br)c1 | -1% | 19µM* | -6% | -1% | u
CC(NC(=O)c1ccc2c(c1)N(Cc1ccc(Cl)cc1)C(=O)CS2)c1ccccc1 (stereo not given) | x | 5% | x | x | -1%
Nc1nnc(COc2ccc(Br)cc2Br)s1 | u | 8.5µM* | u | u | u
CCc1ccc(OC(=O)c2cccnc2)cc1 | -4% | 11µM* | 0% | 0% | x
CCOC(=O)CSc1nc2cc(C)ccc2cc1C#N | 0.71µM* | u | u | 1.3µM* | 14µM*
C=C(C)CN=c1scc(C)n1/N=C/c1ccco1 | 6% | -10% | 4% | 11% | -8%
O=C(O)Cn1c(SCc2cccc3ccccc23)nc2ccccc21 | -6% | 17µM* | 0% | -3% | 4%
O=C(Nc1ccccc1)c1cn(-c2ccccc2)nc1-c1ccccc1 | x | -2% | x | x | x
CCC(C)NC(=O)CCC(=O)Nc1ccc2nc(N3CCOCC3)cc(C)c2c1 (stereo not given) | 30% | u | 5% | 28% | u
C/C(=N/NC(=O)CNC(=O)c1cccnc1)c1ccccc1 | u | 3% | -1% | 2% | x
Cc1ccc(C2=CC(c3ccccc3F)n3c(nc4ccccc43)N2)cc1C (stereo not given) | x | 6µM* | x | x | x
COc1ccc(/C=C/C=N/NC(=O)COc2ccc(OC)cc2)cc1 | 13% | 4.8µM* | 1% | 19% | 23%
Cc1ccc(O)c(NC(=O)c2ccc3c(c2)C(=O)N(CC(C)C)C3=O)c1 | 2.8µM* | 2.4µM* | u | u | x
c1ccc(-c2onc(-c3ccco3)c2-c2ccc3c(c2)OCO3)cc1 | -3% | u | -2% | 1% | x
Cc1ccc(SCC(=O)Nc2cccc(-c3nnc(-c4ccco4)o3)c2)cc1 | 3.2µM* | -11% | -4% | 3.2µM* | 22µM*
O=C(c1ccc(Cl)cc1)N1CCCC(c2ccccc2)=N1 | 1% | -3% | 1% | 2% | 0%
Cc1ccc(-c2cc(C(=O)NC(C)c3ccccc3)c3ccccc3n2)cc1C (stereo not given) | x | -14% | x | x | x
CCOC(=O)c1cc2c(=O)c3ccccc3oc2nc1C | 22% | 6µM* | 9.2µM* | u | x
Cc1cc(C)c(S(=O)(=O)Nc2cc(-c3cn4ccccc4n3)ccc2C)cc1C | x | u | x | x | 6%
